Rango dissoc inh: qHTS Assay for Inhibitors of RanGTP induced Rango (Ran-regulated importin-beta cargo) - Importin beta complex dissociation; Potency, µM (top dose mostly 46.1 µM), inactives show at the top dose activity change, negative = inhibition; Biochemical FRET Rango-importin beta, RanGTP-induced dissociation; AID 540253, 2011; 340,000 compounds, 0.071% hits; Snurportin-1 (Homo sapiens) + GTP-binding nuclear protein Ran (Homo sapiens) + Importin …; note: potency is the fitted concentration of half-maximal effect; % of control where 0% means no effect; nearly all actives have a fitted effect of over 45% in size
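Recombinant Rango FRET biosensor (EYFP–snurportin 1 IBB–cerulean CFP10) at 0.1 uM premixed with 0.25 uM importin beta in PBS, 1 mM DTT, 0.02% Tween-20, 0.1% BSA. Compound added 5 min; RanGTP-RCC1 (0.6 uM Ran, 2 mM GTP, 0.2 uM RCC1) then triggers release, read at 45 min.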
TSHR antag: Antagonists of the Thyroid Stimulating Hormone Receptor: HTS campaign. 330,000 compounds, 0.2% hits. Thyrotropin receptor (Homo sapiens), P16473. activity change, negative = inhibition, % at 11.5 µM. TSHR-expressing cells, TSH-stimulated cAMP HTRF, 2 h; hits give low values. AID 504810, 2011;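 active = activity change below a set negative limit, meaning inhibition stronger than a set level, cut at about -70% in these data; inconclusive = activity change between two set negative limits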; note: % is set by controls: 0 for no effect and ±100 for the full control effect
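Antagonism was scored as loss of TSH-driven cAMP in TSHR cells, stimulated with 4nM TSH (EC80) for 2 hours at 37 deg C and detected by homogeneous HTRF competition immunoassay.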
pAkt inh: HTS Assay for Inhibitors of Akt Phophorylation: Primary Screen; Neuro2A IGF-stimulated pAkt S473 HTRF, 20 min; hits give low values; activity change, % for hits at 50 µM; 360,000 compounds, 0.32% hits; in the data active = activity change below about -80%; inconclusive = mostly about -51% to -80%; note: % is set by controls: 0 for no effect and ±100 for the full control effect
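Neuro2A cells in DMEM with 0.5% FBS, overnight at 37 deg C, given compound at single 50 µM final, then IGF (6 nM final) for 20 min at 37 deg C. Lysed; phospho-Akt Ser473 by HTRF after 24 h, 665/615 ratio.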
Rango complex inh: qHTS Assay for Inhibitors of Rango (Ran-regulated importin-beta cargo) - Importin beta complex formation; Importin subunit beta-1 (Homo sapiens), Q14974; 340,000 compounds, 0.031% hits; Rango CFP/YFP FRET sensor + importin beta, 45 min; Potency, µM (top dose mostly 92.2 µM), inactives show top-dose inhibition of complex formation;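 note: potency is the fitted concentration of half-maximal effect; 0% = DMSO wells and 100% = buffer wells lacking importin beta; nearly all actives have a fitted effect of over 15% in size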
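Inhibition scored from the CFP 486 nm/YFP 530 nm FRET ratio 45 min after adding 0.125 microM importin beta to 50 nM Rango biosensor preincubated 5 min with compound (room temperature, PBS with DTT, Tween-20, BSA). No-importin wells as positive control.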
p53 reactivation: qHTS assay for re-activators of p53 using a Luc reporter. H1299 p53-A138V BP100-luciferase reporter, luminescence, 24 h. Potency, µM (titrated, usually from 92.2 µM), without a hit: at the highest dose activity change, positive = activation, usual class: activators. 320,000 compounds, 0.063% hits; active = well fitted activation curve with a large enough effect; inconclusive = small, poorly fitted or top-dose-only effect; inactive = no such curve, though single readings can be large or run the other way; note: potency is the fitted concentration of half-maximal effect; % of control where 0% means no effect; nearly all actives have a fitted effect of over 45% in size
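p53-null H1299 cells stably carrying temperature-sensitive p53-A138V and a BP100-luciferase reporter were pinned with compounds (4-point, 1:5 series) and held 24 hrs at 37 deg C. Luminescence was read 10 min after detection reagent.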
* marks the source's active call; other numbers are inactive results; [ ] = remark or other dose. An excerpt weighted towards active compounds, which were near 0.62% of everything screened. Unless noted, calls come from the whole dose curve.

How did CCN(c1cccc(C)c1)S(=O)(=O)c1cn(CC(=O)OC)c2ccc([N+](=O)[O-])cc12 do in these assays?
Rango dissoc inh: -2%; TSHR antag: -130*; Rango complex inh: 0%; p53 reactivation: -11%

What do the screens show for `COc1cccc(NC(=O)CN2CCN(c3ccccc3F)CC2)c1`?
Rango dissoc inh: 7%; TSHR antag: 6; pAkt inh: -110%*; Rango complex inh: -2%; p53 reactivation: -5%

What do the screens show for `Cc1cccc(CS(=O)(=O)c2ncc(Cl)c(C(=O)Nc3c(C)cccc3C)n2)c1`?
Rango dissoc inh: -1%; TSHR antag: inconclusive; pAkt inh: inactive; Rango complex inh: 0%; p53 reactivation: -26%

How did Cc1cccc(-c2csc(N3CCC(C(N)=O)CC3)n2)c1 do in these assays?
TSHR antag: -6

How did COc1ccc(/C=N/n2cnnc2SCCO)cc1OC do in these assays?
Rango dissoc inh: 28%; TSHR antag: -12; pAkt inh: inactive; Rango complex inh: 6%; p53 reactivation: inconclusive

What do the screens show for `Cc1ccc(NC(=O)CSc2nnc(CNC(=O)c3ccco3)n2C)c(C)c1`?
Rango dissoc inh: -2%; TSHR antag: 16; pAkt inh: inactive; Rango complex inh: 0%; p53 reactivation: 8%

Results for Cc1ccc(C)c(NC(=S)c2ccc3ccccc3n2)c1 ?
Rango dissoc inh: -3%; TSHR antag: -13; pAkt inh: inactive; Rango complex inh: -3%; p53 reactivation: inconclusive

Results for CC1(C)N([O-])C(c2cccs2)=C[N+]1=O ?
Rango dissoc inh: 12%; TSHR antag: 23; pAkt inh: -124%*; Rango complex inh: inconclusive; p53 reactivation: -1%

How did CCOC(=O)CSc1ncnc2c1sc1nc(N3CCOCC3)c3c(c12)CCCC3 do in these assays?
Rango dissoc inh: 10%; TSHR antag: -3; pAkt inh: -84%*; Rango complex inh: 2%; p53 reactivation: -1%

What do the screens show for `Cc1sc2ncnc(N3CCC(C(=O)NNC(=O)COc4ccc(Cl)cc4)CC3)c2c1C`?
Rango dissoc inh: -11%; pAkt inh: inactive; Rango complex inh: -1%

What do the screens show for `Cc1[nH][nH]c(=O)c1C=NCc1ccc(Cl)cc1`?
Rango dissoc inh: -7%; TSHR antag: 8; pAkt inh: inactive; Rango complex inh: -2%; p53 reactivation: 1%

Results for Cc1cccc(/C=C/C(=O)c2cc(Br)ccc(=O)c2O)c1 ?
Rango dissoc inh: inconclusive; TSHR antag: -88*; Rango complex inh: 0%; p53 reactivation: 15%

How did Cc1ccc(Sc2c([N+](=O)[O-])ncn2C)cc1 do in these assays?
Rango dissoc inh: 5%; TSHR antag: -4; pAkt inh: -110%*; Rango complex inh: -5%; p53 reactivation: -11%

Results for Cn1c(=O)c2c(nc(NCC(O)CO)n2CCc2ccccc2)n(C)c1=O (configuration not stated) ?
Rango dissoc inh: 9%; TSHR antag: 1; pAkt inh: inactive; Rango complex inh: -2%; p53 reactivation: 4%

What do the screens show for `CC1=C(C(=O)N2CCCC(N3CCN(c4ccccc4F)CC3)C2)OCCO1` (configuration not stated)?
Rango dissoc inh: -1%; TSHR antag: 1; pAkt inh: inactive; Rango complex inh: -2%; p53 reactivation: -10%

Results for O=C(CSc1nnc(CNc2ccc(Cl)cc2)n1Cc1ccccc1)NCc1ccco1 ?
Rango dissoc inh: 0%; TSHR antag: -6; pAkt inh: -109%*; Rango complex inh: 2%; p53 reactivation: 1%

How did CCCCC(=O)Nc1ccccc1C(=O)OCC(=O)c1ccc2c(c1)OCCO2 do in these assays?
Rango dissoc inh: 5%; TSHR antag: 10; pAkt inh: inactive; Rango complex inh: -3%; p53 reactivation: 45µM*

Assay outcomes deposited in PubChem by National Center for Advancing Translational Sciences (NCATS).
